PKM2 activator: activators of human pyruvate kinase M2. P14618. purified PKM2, Kinase-Glo ATP luminescence, activation; response scale: 0% is enzyme alone, no compound. Potency, µM (top dose mostly 57.5 µM), without a hit: at the top dose activation, actives largely listed as activators. 260,000 compounds, 0.34% hits. AID 1631; also: potency is read from the fitted curve at half-maximal effect; % is scaled to controls: 0 for no effect and ±100 for the full control effect; nearly all actives have a fitted effect of over 55% in size
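hPK-M2, >95% pure; 0.1 mM ADP / 0.5 mM PEP final; imidazole pH7.2 buffer w/ 7 mM MgCl2, 50 mM KCl; 1 h RT; Kinase-Glo lum. Intermediate enzyme activity for dual inhibitor/activator qHTS.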
IL2 activator: activators of IL-2; 360,000 compounds, 0.065% hits; AID 652025; activation, % (series mostly up to about 46 µM); IL-2 activation reporter assay, cell-based qHTS; stimulated with anti-CD3/CD4/CD28 beads; in transgenic mouse T cells; in the data active = activation above about 50%; inconclusive = mostly about 30% to 49%; also: 0% is about no effect
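Screening format: compound pinned onto unstimulated transgenic mouse T cells, 60 min incubation, then anti-CD3/anti-CD4/anti-CD28 bead stimulation for 18 hours at 37 degrees C, followed by EGFP and DsRed detection.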
ClpP mod: qHTS Assay for Activators of ClpP; AID 651965, 2013; 340,000 compounds, 1.9% hits; ATP-dependent Clp protease proteolytic subunit (Bacillus subtilis (strain 168)), P80244; Potency, µM (highest dose often 57.5 µM), for the others: at the highest dose activity change, negative = active; purified B. subtilis ClpP, FRET peptide cleavage, 20 min; active = well fitted falling curve with a large enough effect; inconclusive = small, poorly fitted or top-dose-only effect; inactive = no such curve, though single readings can be large or run the other way; also: potency is read from the fitted curve at half-maximal effect; the source files actives as falling curves though it sought activators and does not explain the sign; nearly all actives have a fitted effect of over 65% in size
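Buffer: 100 mM Tris/HCl pH8, 100 mM KCl, 0.05% low protease BSA, 2.5% glycerol, 0.01% Tween-20. ClpP 10 microg/mL final; 20 min RT; delta FRET normalized to ADEP and DMSO controls.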
Integrin act MD: integrin-mediated muscular dystrophy alleviation activation; alpha7betagal myoblasts, beta-gal FDG fluorescence, 48 h; Potency, µM (highest dose often 38.3 µM), for inactives: top-dose activation, hits mostly activators; 350,000 compounds, 0.064% hits;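 also: potency is read from the fitted curve at half-maximal effect; 100% = response of the positive control SU9516; nearly all actives have a fitted effect of over 60% in size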
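alpha7betagal+/- myoblasts (passage 13, 250/well) treated 48 h at 37C with compounds at 1:260 dilution of DMSO stock. Lysed, then beta-galactosidase activity read as FDG fluorescence (ex 480/em 540) after 30 min, with pre-read for autofluorescence.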
USP2a block: USP2a (human) protease inhibition; O75604; 330,000 compounds, 0.01% hits; USP2 core, Ub-CHOP2 coupled fluorogenic reporter, 485/531; AID 463254; Potency, µM (titrated, usually from 38.3 µM), for the others: at the top dose activity change, negative = inhibition, usual class: inhibitors;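 also: potency is read from the fitted curve at half-maximal effect; plate controls were DMSO wells for no effect and full inhibition by NEM control for full effect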
Target sequence (O75604 whole entry, looked up): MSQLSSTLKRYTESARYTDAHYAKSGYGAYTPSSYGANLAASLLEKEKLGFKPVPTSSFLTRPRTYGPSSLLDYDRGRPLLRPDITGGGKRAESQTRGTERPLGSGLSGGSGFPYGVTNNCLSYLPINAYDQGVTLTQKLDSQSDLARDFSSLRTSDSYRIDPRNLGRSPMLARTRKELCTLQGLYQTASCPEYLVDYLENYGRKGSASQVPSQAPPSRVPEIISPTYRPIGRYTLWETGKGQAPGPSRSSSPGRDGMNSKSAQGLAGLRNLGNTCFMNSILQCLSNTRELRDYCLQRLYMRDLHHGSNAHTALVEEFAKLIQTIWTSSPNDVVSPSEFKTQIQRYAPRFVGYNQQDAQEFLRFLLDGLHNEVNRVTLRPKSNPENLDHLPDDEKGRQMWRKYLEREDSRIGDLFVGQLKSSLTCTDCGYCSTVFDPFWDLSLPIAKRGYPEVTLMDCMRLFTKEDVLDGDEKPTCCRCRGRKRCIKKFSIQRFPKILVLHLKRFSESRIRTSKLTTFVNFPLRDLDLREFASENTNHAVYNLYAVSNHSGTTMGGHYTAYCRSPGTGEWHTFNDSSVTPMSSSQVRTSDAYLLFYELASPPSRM
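USP2 core (10nM final) preincubated 30min RT with compound in 20mM Tris-HCl pH 8.0, 2mM CaCl2, 2mM beta-mercaptoethanol, 0.05% CHAPS; 25nM Ub-CHOP2 plus 25nM reporter substrate added, fluorescence (Ex485/Em531) read after 60min.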
Pin1 inh: human Pin1 inhibition | Q13526 | Pin1 FP peptide displacement, HiFluor488, 10 min | Potency, µM (top dose mostly 115 µM), for the others: at the highest dose activity, negative = inhibition, usual class: inhibitors | 390,000 compounds, 0.009% hits; active = well fitted inhibition curve with a large enough effect in the polarisation, with a control signal flat, not every such curve was filed as active; inconclusive = small, poorly fitted or top-dose-only effect, or effect the other way, or a change in a side signal; inactive = no such curve, though single readings can be large or run the other way; the % refers to the polarisation; also: potency is read from the fitted curve at half-maximal effect; % is scaled to controls: 0 for no effect and ±100 for the full control effect
Target sequence (Q13526 whole entry, looked up): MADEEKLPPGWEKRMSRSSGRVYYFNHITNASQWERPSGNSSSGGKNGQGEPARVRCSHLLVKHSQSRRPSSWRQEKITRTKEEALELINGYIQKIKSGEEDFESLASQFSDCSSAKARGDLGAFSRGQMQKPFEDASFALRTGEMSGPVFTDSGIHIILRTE
* marks the source's active call; other numbers are inactive results; [ ] = dose if it differs, or a comment. Shown are actives, neighbours in structure and some others; about 1.9% of the full set was active somewhere. Unless noted, calls follow the shape of the dose curve; as a rule, active = well fitted curve in the direction sought with a large enough effect; inconclusive = small, poorly fitted or top-dose-only effect, or another doubt; inactive = no such curve, though single readings can be large; an effect the other way counts as inactive or inconclusive.

How did Cc1ccc(-n2nc(CO)c(C(=O)NC(C)CCCc3ccccc3)n2)cc1C (stereo not given) do in these assays?
ClpP mod: 35.5µM*; Pin1 inh: 3.7%

What do the screens show for `CCOC(=O)c1nn(-c2ccccc2)c(C(=O)OCC)c1N`?
PKM2 activator: 0.2%; IL2 activator: -0.7; ClpP mod: 2µM*; Integrin act MD: -11.0%; USP2a block: -0.1%; Pin1 inh: 4.9%

What do the screens show for `CC(C)(C)OC(=O)NC(Cc1ccccc1)C(O)c1ccco1` (stereo not given)?
Pin1 inh: -0.5%

Results for COc1ccc(S(=O)(=O)c2cn(C)c3cc(N4CCCCCC4)c(F)cc3c2=O)cc1 ?
ClpP mod: -8.6%; Pin1 inh: -3.9%

How did O=C(Cc1cccs1)N1CCN(S(=O)(=O)c2ccccc2)CC1 do in these assays?
PKM2 activator: 26.5%; IL2 activator: -1.0; ClpP mod: 0.9%; Integrin act MD: 0.8%; USP2a block: 1.0%; Pin1 inh: -4.4%

What do the screens show for `CCOc1ccccc1NC(=O)COC(=O)c1cc(C(=O)OC)cc([N+](=O)[O-])c1`?
PKM2 activator: 5.5%; IL2 activator: -4.5; ClpP mod: -1.5%; Integrin act MD: inconclusive; USP2a block: 2.5%; Pin1 inh: -4.8%

Results for CCNc1nc(C)nc2c1cnn2C ?
IL2 activator: 0.1; ClpP mod: 28.2µM*; Integrin act MD: 15.8%; Pin1 inh: 11.1%

How did CCC(C)(CCN1CCOCC1)N(Cc1cc2ccccc2n(C)c1=O)C(=O)C1CCCCC1 (stereo not given) do in these assays?
Pin1 inh: 0.8%

What do the screens show for `CCN1CCCC1CNC(=O)c1cc2c(-c3cccc(OC)c3)nn(C)c2s1` (stereo not given)?
PKM2 activator: 2.5%; IL2 activator: 0.4; ClpP mod: 31.6µM*; Integrin act MD: -49.9%; USP2a block: 2.8%; Pin1 inh: 5.2%

What do the screens show for `CCCn1cc(S(=O)(=O)c2ccc(OC)cc2)c(=O)c2cc(F)c(N3CCCC(C)C3)cc21` (stereo not given)?
ClpP mod: 20µM*; Pin1 inh: 41.5%

How did O=C(C[n+]1cc(Br)cc2ccccc21)c1ccc(O)c(O)c1 do in these assays?
ClpP mod: -2.1%

Results for COc1cc(-c2noc(C)c2C#CCCN2C(=O)c3ccccc3C2=O)cc(OC)c1OC ?
ClpP mod: 18.8%

Results for COc1ccc(-c2nc(C#N)c(NCc3ccccc3Cl)o2)cc1 ?
PKM2 activator: 7.5%; IL2 activator: -0.2; ClpP mod: 35.5µM*; Integrin act MD: -10.2%; Pin1 inh: 2.0%

Results for Cc1ccc(S(=O)(=O)N2CCN(c3nc(-c4ccc(F)cc4)nc4cc(Cl)ccc34)CC2)cc1 ?
Pin1 inh: -6.2%

What do the screens show for `COc1cc(F)c(S(=O)(=O)N2CCCN(S(=O)(=O)c3ccc(NC(C)=O)cc3)CC2)c(F)c1`?
Pin1 inh: -0.7%

Results for O=C(CCCc1c[nH]c2ccccc12)N1CCN(S(=O)(=O)c2cccs2)CC1 ?
PKM2 activator: 1.58µM*; IL2 activator: -1.4; ClpP mod: -0.4%; Integrin act MD: -24.2%; USP2a block: 2.1%; Pin1 inh: -3.7%

How did COc1ccc(-n2c(N)c(C(=O)NCC3CCCO3)c3nc4ccccc4nc32)c(OC)c1 (stereo not given) do in these assays?
PKM2 activator: -1.6%; IL2 activator: -0.8; ClpP mod: 31.6µM*; Integrin act MD: 0.4%; USP2a block: 3.6%; Pin1 inh: inconclusive

How did COC(=O)CN(c1ccccn1)S(=O)(=O)c1ccccc1 do in these assays?
PKM2 activator: -8.1%; IL2 activator: 0.9; ClpP mod: 11.2µM*; Integrin act MD: 11.3%; USP2a block: -0.1%; Pin1 inh: 0.2%

Results for CCCCn1c(N)c(Sc2ccc(C)cc2)c(=O)[nH]c1=O ?
PKM2 activator: 15.8µM*; IL2 activator: 0.5; ClpP mod: -2.0%; Integrin act MD: 10.8%; USP2a block: 0.5%; Pin1 inh: 6.2%

What do the screens show for `O=C(Cc1ccc(OCc2ccccn2)cc1)NO`?
ClpP mod: -2.7%

Results for O=S(=O)(c1cnc(Cl)c(Cl)c1)N1CCc2ccccc21 ?
PKM2 activator: 3.55µM*; IL2 activator: -0.2; ClpP mod: 1.0%; Integrin act MD: -45.4%; USP2a block: -0.3%; Pin1 inh: 2.5%

Results for COc1ccc(-c2ccccc2)cc1NCc1ccc(OC)c(OC)c1 ?
PKM2 activator: 1.3%; IL2 activator: -0.4; ClpP mod: 28.2µM*; Integrin act MD: -3.6%; USP2a block: 2.0%; Pin1 inh: 1.7%

What do the screens show for `COc1ccc(CNC(=O)c2ccc(-c3ccccc3)cc2)cc1OC`?
PKM2 activator: 1.2%; IL2 activator: 0.9; ClpP mod: -1.1%; Integrin act MD: inconclusive; USP2a block: 3.1%; Pin1 inh: 1.6%

How did O=C(Nc1ncn[nH]1)c1ccc(Cl)c(S(=O)(=O)Nc2ccc(Cl)cc2)c1 do in these assays?
PKM2 activator: 0.2%; IL2 activator: -1.8; ClpP mod: 31.6µM*; Integrin act MD: 11.7%; USP2a block: -4.9%; Pin1 inh: 3.6%

Results for COC(=O)c1cc(C(=O)OCC(=O)Nc2ccccc2OC(F)F)cc([N+](=O)[O-])c1 ?
PKM2 activator: -5.1%; IL2 activator: -3.1; ClpP mod: 28.2µM*; Integrin act MD: -4.9%; USP2a block: 5.1%; Pin1 inh: -2.1%

How did COc1ccc2c(c1)c(=O)oc1cc(OCC(=O)N3CCC(C)CC3)ccc12 do in these assays?
PKM2 activator: -14.9%; IL2 activator: -1.8; ClpP mod: 17.8µM*; Integrin act MD: -30.3%; USP2a block: 0.0%; Pin1 inh: inconclusive

What do the screens show for `CSc1ccccc1-c1nnc(-c2ccc(Cl)cc2Cl)o1`?
PKM2 activator: 1.2%; IL2 activator: -3.4; ClpP mod: 35.5µM*; Integrin act MD: 12.0%; USP2a block: 3.2%; Pin1 inh: -1.1%

What do the screens show for `Cc1noc(C)c1C(=O)NCCc1ccccc1`?
PKM2 activator: -3.2%; IL2 activator: -1.5; ClpP mod: -0.8%; Integrin act MD: -21.0%; USP2a block: -0.9%; Pin1 inh: 0.2%

How did CCOc1ccc(-c2nc(C#N)c(NC3CC3)o2)cc1 do in these assays?
PKM2 activator: 4.1%; IL2 activator: -2.1; ClpP mod: 7.08µM*; Integrin act MD: -15.6%; USP2a block: 1.2%; Pin1 inh: -1.7%

How did COCCn1c(=S)[nH]c2cc(C(=O)NCc3ccccc3)ccc2c1=O do in these assays?
IL2 activator: -1.3; ClpP mod: -0.8%; Integrin act MD: -2.6%

What do the screens show for `O=c1[nH]c(N/N=C\c2ccc3c(c2)OCO3)nc2ccccc12`?
PKM2 activator: -14.1%; IL2 activator: -2.1; Integrin act MD: -8.3%; USP2a block: -0.1%; Pin1 inh: -2.7%

How did COC(=O)C1=C(C(=O)OC)[C@@H]2N(C)c3ccccc3[C@@]23C[C@@H](C(=O)OC)N(S(=O)(=O)c2ccc(C(F)(F)F)cc2)C3=N1 do in these assays?
PKM2 activator: 1.3%[11.5 µM]

How did COc1ccc(Nc2ncnc3ccc(Br)cc23)cc1OC do in these assays?
IL2 activator: -0.2; Integrin act MD: 3.98µM*; USP2a block: -0.5%; Pin1 inh: 1.5%
